# Source: ChEMBL document CHEMBL4513160, “CO-ADD screening of MMV (CH) - Small Polar Library”
# Among all 23,000 compounds or so, about 30 (0.1%) showed an effect of 50% or more. The sample holds strong results, similar compounds and a random draw of the others, so the mix is not that of the screen. Entries with a potency or affinity are not part of this list.
# System: Pseudomonas aeruginosa
# Details: Concentration 300 ug.mL-1; ASSAY_TEST Inhibition of Bacterial Growth; detection method Absorption (OD600); MEDIA CAMHB; plate type 384well; NBS; CORNING #3640; time 18 hr
row,Compound,Inhibition
1,COC(=O)c1ccc(=O)n(CC(=O)NCCC(C)C)c1,4.64%
2,O=C(NCCOc1ncccc1Cl)c1cscn1,13.9%
3,COc1ccc(CN2C[C@H](O)[C@@H](N(C)C)C2)c(C)c1C,27.33%
4,Cc1cc(C(=O)N2C[C@H](C3CC3)[C@@H](N)C2)ccc1O,1.32%
5,CC1CCN(CCNC(=O)c2cnccn2)CC1,-12.84%
6,CNCCN1CCOC(C)(C)C1,9.7%
7,NS(=O)(=O)c1ccc(NC(=O)Cn2ccnc2)cc1,5.95%
8,Cc1cc(C(=O)O)cc(N2C[C@H](C3CC3)[C@@H](N)C2)n1,-2.3%
9,CC(SCCN1CCOCC1)C(=O)N(C)C(C)C (stereo unspecified),5.48%
10,N#Cc1ccc(Br)o1,8.03%
11,Cc1cccc(C)c1-n1nnnc1SCC(N)=O,21.56%
12,CNC(=O)C1CCN(CCCOc2ccccc2)CC1,24.15%
13,CCCNC(=O)CCNC(=O)NCC,0.02%
14,CCc1ccc(C(=O)NC2CNC[C@@H]2OC)o1 (stereo partly specified),36.32%
15,NCC1(CCO)CCOC1 (stereo unspecified),6.83%
16,COc1cccc(-c2ccc(CNS(N)(=O)=O)cc2)c1,23.3%
17,O=C(NCC1CCNCC1)c1ccncc1,12.69%
18,CCN(CCn1cccn1)C(=O)CNC(=O)N(C)C,-8.78%
19,CCN(c1ccccc1)S(N)(=O)=O,5.95%
20,COc1c(C)cnc(CNC(=O)CSC)c1C,1.37%
21,CN1CCC(NC(=O)CSCc2cccs2)CC1,12.03%
22,CNC(=O)NC1CN(C(=O)OC(C)(C)C)C1,-6.26%
23,CN(C)CCCOc1cccc(CN2CC(O)C2)c1,2%
24,OC1(CNCc2ccccn2)CCc2ccccc21 (stereo unspecified),24.9%
25,Cc1c(Cl)cccc1C(=O)NC(C)c1nnnn1C (stereo unspecified),8.95%
26,Cc1cc(N(C)C)n2nccc2n1,-18.53%

row,Compound,Inhibition
1,CCN(CC)C(=O)COc1ccc(C(C)=O)c(F)c1,4.67%
2,COc1cn(C)c(C(=O)NCc2ccco2)cc1=O,21.6%
3,CC(=O)c1ccc(CNc2nccnc2C#N)nc1C,14.58%
4,Cc1nc(C2CCN(C(=O)c3cn[nH]c3)CC2)no1,-1.22%
5,NC1CCC(NC(=O)c2ccnc(C3CC3)n2)CC1 (stereo unspecified),4.44%
6,CN1CCC(CCNS(C)(=O)=O)CC1,-4.45%
7,CCCc1noc(C(C)Nc2cccc(C(N)=O)c2)n1 (stereo unspecified),24.66%
8,O=S1(=O)CCC(NCc2csc(-c3ccccn3)n2)C1 (stereo unspecified),17.32%
9,CCC1CN(Cc2ccnc(N)c2)CCO1 (stereo unspecified),4.62%
10,COCCNC(=O)CNC(=O)c1cc(C)cc(C)c1Br,7.79%
11,CNCCCNC(=O)CCc1ccsc1,-24.67%
12,CCC(C)NC(=O)NCc1ccc(-n2ccnc2)nc1 (stereo unspecified),14.1%
13,CN1CCN(C(=O)C2COc3ccccc3O2)CC1=O (stereo unspecified),3.72%
14,Cc1ccccc1CNc1nnc(CO)s1,26.98%
15,CC1(CO)COCCN1Cc1ccccc1 (stereo unspecified),11.96%
16,Cc1cccc(C(=O)Nc2nnn(C)n2)c1,2.82%
17,Cc1n[nH]c(C)c1S(=O)(=O)N1CCN(C)CC1,33.93%
18,CCNC(=O)Nc1c[nH]nc1C1CCCNC1 (stereo unspecified),15.62%
19,NS(=O)(=O)NCC1CCCN(CCC2CCCC2)C1 (stereo unspecified),13.03%
20,Cc1nc(CN2CCC(O)(CN3CCCC3)CC2)c[nH]1,20.39%
21,O=C(C1CCCO1)N1CCN(c2cc(Br)ccn2)CC1 (stereo unspecified),3.3%
22,c1ccc(-c2nc3c([nH]2)CCNC3)cc1,7.84%
23,CNC(=O)CN1CCCC(CO)(CC=C(C)C)C1 (stereo unspecified),20.92%
24,N#Cc1ccc(CN2CCC3(CCC3O)CC2)cc1 (stereo unspecified),20.3%
25,Cc1ocnc1C(=O)NCCNC(=O)c1cccnc1,1.53%
